Assay outcomes as filed in PubChem.
The list is not random: actives were taken first. Their share in the collection is about 2.1%.
Ecoli rRNA inh: inhibits bacterial ribosomal RNA function over humanized ribosomes. E. coli WT GFP vs humanized-ribosome RFP mutants, fluorescence, 24 h; active compounds read low; DMSO median 0, no signal -100. GFP signal change (wild-type ribosome), % (test concentration not listed). actives 1.6% (n = 350,000). AID 720706;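 active = significant combined selectivity score with lowered wild-type GFP, culture density cut under 30%, mutant RFP and density less affected; inactive = any of these conditions unmet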
ERAP1 inh: blocks human ERAP1 aminopeptidase activity; Q9NZ08; recombinant ERAP1, Leu-AMC fluorescence, 60 min; inhibition, % at 10.7 µM; actives 0.15% (n = 340,000);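 active = mean replicate inhibition of at least 30%, or all replicates individually reaching that 30% level; inactive = mean below 30% and not every replicate reaching it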;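 also: 0% = neutral control wells and 100% = L-leucinethiol positive control wells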
Target sequence (Q9NZ08 whole entry, looked up): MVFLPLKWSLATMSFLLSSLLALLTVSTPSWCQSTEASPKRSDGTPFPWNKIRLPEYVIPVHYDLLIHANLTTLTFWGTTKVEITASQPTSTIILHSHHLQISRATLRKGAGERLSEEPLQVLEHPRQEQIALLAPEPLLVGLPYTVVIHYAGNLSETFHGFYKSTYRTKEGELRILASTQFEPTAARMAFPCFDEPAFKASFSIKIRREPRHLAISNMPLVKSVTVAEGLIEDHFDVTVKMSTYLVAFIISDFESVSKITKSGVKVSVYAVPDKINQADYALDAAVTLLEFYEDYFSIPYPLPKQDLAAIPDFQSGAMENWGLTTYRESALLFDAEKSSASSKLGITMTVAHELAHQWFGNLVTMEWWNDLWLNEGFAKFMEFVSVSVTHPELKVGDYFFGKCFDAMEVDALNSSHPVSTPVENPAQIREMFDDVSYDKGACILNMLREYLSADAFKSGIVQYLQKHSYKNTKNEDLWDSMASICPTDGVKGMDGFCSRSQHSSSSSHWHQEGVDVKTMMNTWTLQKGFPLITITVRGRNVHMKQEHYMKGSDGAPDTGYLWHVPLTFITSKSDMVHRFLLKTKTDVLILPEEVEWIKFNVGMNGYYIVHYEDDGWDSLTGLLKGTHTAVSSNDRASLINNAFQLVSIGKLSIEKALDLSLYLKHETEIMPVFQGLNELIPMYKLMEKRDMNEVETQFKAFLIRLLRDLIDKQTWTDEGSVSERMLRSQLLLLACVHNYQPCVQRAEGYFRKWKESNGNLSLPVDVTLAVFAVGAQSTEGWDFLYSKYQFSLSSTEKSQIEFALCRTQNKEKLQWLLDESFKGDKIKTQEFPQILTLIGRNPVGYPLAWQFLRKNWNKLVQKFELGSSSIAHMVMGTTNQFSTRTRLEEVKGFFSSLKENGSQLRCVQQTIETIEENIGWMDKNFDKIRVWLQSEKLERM
ARNT-TACC3 inh: disrupts binding between human ARNT and TACC3. AlphaScreen His-ARNT PAS-B/GST-TACC3 binding, luminescence; TACC3 fragment carries E629A point mutation. inhibition, % at 9.99 µM. actives 0.66% (n = 390,000). AID 623870;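 active = mean inhibition of replicates at least 50% and at least half of replicates each reaching 50%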;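 also: 0% = complete ARNT plus TACC3 wells and 100% = ARNT alone without TACC3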
PvdQ acylase: P. aeruginosa PvdQ acylase inhibition; purified PvdQ acylase, fluorescence plate reader; inhibition, % at 10 µM; actives 0.063% (n = 340,000); AID 488965; in the data active = inhibition above about 30%, passing the limit was not always enough;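 also: 0% = vehicle neutral wells and 100% = reference inhibitor wells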
F508del corr: correctors of CFTR F508del function in bronchial epithelial cells. activity (quench increase), % at 7.58 µM. AID 720511. CFBE cells, YFP halide quenching; stimulated with forskolin plus potentiator P3; % fluorescence drop versus neutral controls. actives 0.36% (n = 350,000);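 active = mean added fluorescence quench of at least 8% versus neutral control, with both replicates also reaching 8%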;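 also: cells transiently co-express mutant CFTR-F508del with the halide-sensitive YFP; corrector assay measuring rescue of mutant channel to the surface after 24 h compound exposure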
Starred values were filed as active, the others as inactive; · = no result given.

SMILES | Ecoli rRNA inh | ERAP1 inh | ARNT-TACC3 inh | PvdQ acylase | F508del corr
Cc1cc(C)c(S(=O)(=O)N2CCOC2CNC(=O)C(=O)NCCc2ccc(S(N)(=O)=O)cc2)c(C)c1 (stereo not given) | -2 | 3 | 4 | 13 | 1
CCn1c(-c2cc(-c3cccc(OC)c3)nc3ccccc23)n[nH]c1=S | -44* | -1 | 7 | -6 | 2
COc1ccc2c(c1OC)c(=O)n1c3ccc(OC(C)C(=O)NCCN4CCOCC4)cc3c3ccnc2c31 (stereo not given) | 17 | 10 | 9 | -6 | 5
CCOC(=O)c1sc2nc(C)nc(NCc3ccc(Cl)cc3)c2c1C | 2 | -4 | -7 | -12 | -4
CC(=O)N1[C@@H]2Cn3c(cccc3=O)[C@H]1[C@@H](C(=O)NC1CCCC1)[C@@H]2CO | 3 | 1 | -4 | · | ·
Cc1ccc(S(=O)(=O)N(C)C[C@H]2Oc3ccc(NS(=O)(=O)c4cccs4)cc3C(=O)N([C@@H](C)CO)C[C@H]2C)cc1 | -1 | 0 | -2 | · | 2
CCC(=O)N1[C@H](CO)[C@@H](c2ccc(-c3cccc(F)c3)cc2)[C@@H]1CNC(C)=O | -2 | · | -10 | · | -4
C[C@@H]1CCCCO[C@@H](CN(C)Cc2ccncc2)[C@H](C)CN([C@H](C)CO)C(=O)c2cc(NC(=O)Nc3ccc(F)cc3)ccc2O1 | 1 | · | 2 | · | 0
O=C(OCc1ccccc1)/C(=C/c1cccc(Br)c1)NC(=O)c1ccco1 | -29* | -1 | -2 | -4 | 2
O=C(COC(=O)c1ccc([N+](=O)[O-])s1)NNC(=O)c1ccccc1 | · | · | 42* | 22 | ·
COc1ccc(Nc2nc(-c3sc(C)nc3C)cs2)c(OC)c1 | -2 | 3 | 1 | 21 | 16*
O=C(COC(=O)c1ccc(Cl)nc1)Nc1cc(S(=O)(=O)N2CCOCC2)ccc1Cl | · | 0 | 22 | 3 | 4
O=C1C=C(c2ccccc2)OC(c2ccccc2)O1 (stereo not given) | 1 | -9 | -4 | 47* | -1
CC(C)(C)NC(=S)N/N=C/c1cc(Br)c(O)c(Br)c1 | -40* | 4 | 13 | -9 | -4
c1ccc(CNc2nc(N3CCN(Cc4ccccc4)CC3)nc3ccccc23)cc1 | -43* | 0 | · | · | -2
Cc1cccc(NC(=O)c2cc(-c3cc(Cl)ccc3O)n[nH]2)c1 | · | · | -7 | -4 | ·
O=C(COn1nnc2ccc(C(F)(F)F)cc21)Nc1c(Cl)cccc1Cl | -25* | 0 | 1 | 1 | 1
C#CCOCCOCCOCCNc1nc(N2CCN(C(=O)[C@H](Cc3ccc(O)cc3)n3cc([C@@H](N)CC(C)C)nn3)CC2)nc(N2CCN(C(=O)[C@H](Cc3cc4ccccc4[nH]3)n3cc([C@@H](N)CC(C)C)nn3)CC2)n1 | -9 | · | · | · | 0
COc1ccc(C2CC(=O)C=C(NCc3ccc4c(c3)OCO4)C2)cc1 (stereo not given) | -24* | 1 | -2 | -10 | 1
C[C@@H]1CN([C@@H](C)CO)C(=O)c2cc(NC(=O)c3ccccc3)ccc2O[C@@H](C)CCCCO[C@H]1CN(C)S(=O)(=O)c1ccc(Cl)cc1 | 1 | 1 | 9 | · | -3
c1ccc2sc(-c3ccc4c(c3)OCO4)nc2c1 | · | · | -12 | 49* | ·
CCc1nc2ccccc2c(=O)n1NC(=O)c1c(O)c2ccccc2n(CC)c1=O | -30* | 5 | 0 | -9 | -1
O=S(=O)(c1ccc(S(=O)(=O)N(Cc2cccs2)CC2CCCO2)cc1)N1CCCCC1 (stereo not given) | · | · | -35 | -13 | ·
O=C(NC1CC1)C1CCN(S(=O)(=O)c2cc([N+](=O)[O-])ccc2Cl)CC1 | 4 | 0 | -9 | -5 | 2
COc1ccc(-c2cc(C(=O)N3CCCCCC3)c3ccccc3n2)c(OC)c1 | -33* | -3 | 4 | -4 | 3
SMILES | Ecoli rRNA inh | ERAP1 inh | ARNT-TACC3 inh | PvdQ acylase | F508del corr
C[C@@H]1CN([C@H](C)CO)C(=O)c2cc(NC(=O)Nc3ccc(F)cc3)ccc2O[C@@H]1CN(C)C(=O)Nc1ccc(F)cc1 | -2 | 1 | -2 | · | 1
Cc1ccc2c(c1)S/C(=C/c1ccc[n+](C)c1)N2CCO | 64 | 52* | -3 | 5 | 0
O=C(c1ccncc1)N1CC[C@@H]2[C@@H](CO)Nc3ccc(Br)cc3[C@@H]21 | 0 | · | 25 | · | 0
COc1ccc(S(=O)(=O)N(C)C[C@@H]2Oc3ncccc3C(=O)N([C@H](C)CO)C[C@@H]2C)cc1 | -1 | 42* | -3 | · | 0
Cc1ccc(S(=O)(=O)NCCCN(C)C)cc1 | · | · | 0 | 9 | ·
CCCNc1ncc2c(=O)[nH][nH]c(=O)c2n1 | 7 | 0 | 81* | -9 | -3
COc1cc(SC)ccc1C(=O)Nc1ccc2c(c1)OCCO2 | -25* | 7 | 11 | -10 | 0
COc1ccc(NC(=O)O/N=C/c2ccccc2Cl)cc1 | -13* | 0 | 1 | -2 | -2
O=Cc1ccc2c(c1)CCN2Cc1ccccc1 | -19* | 5 | -13 | -1 | 1
CC1=CC(C)(C)N2C(=O)C(=O)c3cc(OC(=O)c4ccco4)cc1c32 | -23* | 1 | 7 | -8 | 5
Cc1cc2ccccn2c1C(=O)c1ccc(Cl)cc1 | · | · | 8 | -8 | ·
Cc1ccc(-c2csc3nc(C(C)C)oc(=O)c23)c(C)c1 | -24* | -7 | 6 | 1 | -2
Cc1ccc(NC(=O)/C(=C/c2cccs2)NC(=O)c2ccco2)c(C)c1 | -30* | -3 | · | -6 | -2
COc1ccc(-c2c[n+](CC(=O)c3ccccc3)c3n2CCCCC3)cc1 | -49* | 5 | -15 | -2 | 2
OC[C@H]1[C@@H](c2ccccc2)C2(CN(Cc3cccnc3)C2)N1Cc1ccncc1 | 1 | 0 | · | · | 0
COc1ccccc1NC(=O)NCCCN1CCN(c2cccc(Cl)c2)CC1 | -14 | 4 | 48* | 0 | 2
COc1cccc(S(=O)(=O)N(C)C[C@@H]2Oc3ncc(C#CCN(C)C)cc3C(=O)N([C@@H](C)CO)C[C@@H]2C)c1 | 3 | 1 | 3 | · | -2
N#C[C@H]1[C@@H](c2ccc(-c3ccccc3)cc2)[C@H](CO)N1C(=O)Cc1ccccc1 | -56 | 1 | 6 | · | -1
O=C(c1cccnc1)N1CC[C@@H]2[C@H](CO)Nc3ccc(C4=CCCCC4)cc3[C@@H]21 | -6 | 3 | · | · | 8.1*
COc1cc2c(cc1OC)-c1cc(Nc3ccc(N(C)C)cc3)nc(=O)n1CC2 | 13 | -10 | 45* | -12 | 3
CC(Oc1ccc2ccc(=O)oc2c1)C(=O)NC(Cc1c[nH]c2ccc(O)cc12)C(=O)O (stereo not given) | · | 2 | -2 | -11 | 3
C[C@H](CO)N1C[C@H](C)[C@@H](CN(C)C(=O)Nc2ccc(C(F)(F)F)cc2)Oc2ncc(-c3ccc(C#N)cc3)cc2C1=O | -5 | -1 | 1 | · | 0
Cc1noc(C)c1S(=O)(=O)N(C)C[C@@H]1Oc2ccc(NC(=O)NC(C)C)cc2CC(=O)N([C@@H](C)CO)C[C@H]1C | 5 | 2 | -1 | · | -3
